Gal4-VP16 FLuc: VP16 counterscreen qHTS for inhibitors of ROR gamma transcriptional activity; Drosophila S2 Gal4-VP16 UAS-luciferase, luminescence, 20 h; Potency, µM (series often up to 53.6 µM), inactives show top-dose activity, negative = inhibition, actives largely listed as inhibitors; 310,000 tested, 3.5% active; AID 2546, 2010;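 note: Gal4-VP16 expression switched on by copper sulfate through the metallothionein promoter; potency is the fitted concentration of half-maximal effect; nearly all actives have a fitted effect of over 50% in size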
RORgamma inh: qHTS for inhibitors of ROR gamma transcriptional activity; Drosophila S2 Gal4-RORgamma UAS-luciferase reporter, 20 h; Nuclear receptor ROR-gamma (Mus musculus), P51450; 310,000 tested, 5.4% active; Potency, µM (doses to about 53.6 µM), for the others: at the highest dose activity change, negative = inhibition, usual class: inhibitors; note: potency is the fitted concentration of half-maximal effect; nearly all actives have a fitted effect of over 60% in size
Target sequence (P51450 whole entry, looked up, the tested form may be a part): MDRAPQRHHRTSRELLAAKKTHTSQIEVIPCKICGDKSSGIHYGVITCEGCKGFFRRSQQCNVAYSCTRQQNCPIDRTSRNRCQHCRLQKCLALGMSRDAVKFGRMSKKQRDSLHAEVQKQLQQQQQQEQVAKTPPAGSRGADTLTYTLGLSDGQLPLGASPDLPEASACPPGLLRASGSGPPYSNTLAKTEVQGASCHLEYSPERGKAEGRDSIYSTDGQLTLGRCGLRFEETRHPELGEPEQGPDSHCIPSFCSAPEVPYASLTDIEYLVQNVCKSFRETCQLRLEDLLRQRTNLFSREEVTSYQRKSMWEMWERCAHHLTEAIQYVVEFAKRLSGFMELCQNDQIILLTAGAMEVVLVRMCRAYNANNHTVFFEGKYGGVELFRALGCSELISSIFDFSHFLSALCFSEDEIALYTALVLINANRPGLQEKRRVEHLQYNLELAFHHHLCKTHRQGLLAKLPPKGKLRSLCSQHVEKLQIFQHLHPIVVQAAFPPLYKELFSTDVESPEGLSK
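Drosophila S2 cells stably expressing Gal4-DBD/mouse RORγ fusion under metallothionein promoter plus UAS-luciferase; compound 1 h, then 700 uM CuSO4 induction for 20 h at ambient temperature; inhibition read as reduced luminescence.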
ELG1 repair inh: qHTS screen for small molecules that inhibit ELG1-dependent DNA repair in human embryonic kidney (HEK293T) cells expressing luciferase-tagged ELG1; Potency, µM (titrated, usually from 46.1 µM), for inactives: top-dose activity change, negative = inhibition, usual class: inhibitors; AID 504467, 2011; HEK293T ELG1-luciferase reporter, luminescence, 16 h; DNA damage induced by 5-fluorouridine; 330,000 tested, 2.3% active; note: potency is the fitted concentration of half-maximal effect; nearly all actives have a fitted effect of over 55% in size
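Quantitative HTS, concentration-response format. 2,000 cells/well co-treated with 5-fluorouridine and compound, 16 hr in 5% CO2 at 37 °C; ONE-Glo luminescence read after 30 min.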
TDP1 cell CPT: qHTS for Inhibitors of human tyrosyl-DNA phosphodiesterase 1 (TDP1): qHTS in cells in presence of CPT | chicken DT40 Tdp1-/-;hTDP1 cells + 20 nM CPT, ATP luminescence, 48 h | Potency, µM (top dose mostly 46.2 µM), inactives show at the top dose activity change, negative = growth inhibition, most hits filed as inhibitors | 420,000 tested, 12% active; note: potency is the fitted concentration of half-maximal effect; nearly all actives have a fitted effect of over 55% in size
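Chicken DT40 Tdp1-/- cells stably complemented with human TDP1 were seeded at 400 cells/well in medium containing 20 nM camptothecin, exposed to pin-transferred compounds, and grown at 37 °C for at least 48 hr. Viability was read as ATP luminescence.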
IL1B secr inh: qHTS for Inhibitors of Inflammasome Signaling: IL-1-beta AlphaLISA Primary Screen; THP-1 LPS/ATP IL-1B secretion, AlphaLISA, 16 h; active compounds read low; activity change, % at 57.5 µM; 360,000 tested, 4.7% active; AID 743279, 2014; in the data active = activity change below about -50%; inconclusive = mostly about -30% to -49%
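Secreted IL-1B measured by AlphaLISA bead assay after 16 h compound exposure of THP-1 cells; compounds (final up to 57.5 uM) added 1 h before LPS (250 ng/mL) and ATP (1.25 mM) stimulation; lower signal means less secretion.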
TDP1 cell noCPT: qHTS for Inhibitors of human tyrosyl-DNA phosphodiesterase 1 (TDP1): qHTS in cells in absence of CPT; DT40 Tdp1-/- hTDP1 cells, no CPT, ATP luminescence, 48 h; Potency, µM (top dose mostly 46.2 µM), inactives show top-dose activity change, negative = growth inhibition, actives largely listed as inhibitors; 420,000 tested, 15% active; AID 686978, 2013; note: potency is the fitted concentration of half-maximal effect; nearly all actives have a fitted effect of over 55% in size
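Growth of hTDP1-complemented DT40 Tdp1-knockout cells is measured by ATP luminescence after at least 48 hr compound exposure at 37 °C, with DMSO substituting for the 20 nM CPT used in the parallel screen.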
Numbers without * were called inactive; i = inactive; ? = inconclusive; / = not tested or not shown; [ ] = another dose, or the depositor's remark. Shown are actives, neighbours in structure and some others; about 21% of the full set was active somewhere. Unless noted, calls come from the whole dose curve; as a rule, active = well fitted curve in the direction sought with a large enough effect; inconclusive = small, poorly fitted or top-dose-only effect, or another doubt; inactive = no such curve, though single readings can be large; an effect the other way counts as inactive or inconclusive. % is set by controls: 0 for no effect and ±100 for the full control effect.

SMILES	Gal4-VP16 FLuc	RORgamma inh	ELG1 repair inh	TDP1 cell CPT	IL1B secr inh	TDP1 cell noCPT
CC(C)(C)c1csc(NC(=O)c2ccc3nccnc3c2)n1	-13%	45%	?	16µM*	0	18µM*
Cc1ccc(O)c2ncccc12	8.9µM*	5µM*	/	?	/	4.7µM*
CCOC1=C2[C@@H](CN(S(=O)(=O)c3ccc(C)cc3)[C@H]2c2ccccc2F)[C@H]2C(=O)N(CC)C(=O)[C@H]2C1	/	/	/	?	36	?
CCN1C(=O)CC(N2CCC(C(=O)OC)CC2)C1=O (stereo not drawn)	/	34%[0.365 µM]	10%	13%	10	-17%
COc1cccc(C(=O)NCCSCc2c(F)cccc2Cl)c1	-1%	3%	?	2%	-65*	?
CC(=O)c1cccc(NC(=O)CSc2nc3ccccc3nc2Cc2ccc(F)cc2)c1	/	/	/	?	/	-30%
COCCCNC(=S)Nc1ccc(S(=O)(=O)Nc2cc(OC)nc(OC)n2)cc1	0%	12%	-3%	5%	10	-15%
Cc1cc(C)cc(N=C2NC(=O)/C(=C/c3cccs3)S2)c1	16µM*	?	1%	?	9	13µM*
CS(=O)(=O)Nc1cccc(-c2ccc3nncn3c2)c1	/	/	/	6%	59	-6%
CCCCNC(=O)CCC(=O)Nc1ccc2nc(N3CCN(C)CC3)cc(C)c2c1	-23%[10 µM]	26%	2%	-2%	22	-2%
CC[C@H](C)[C@H](NC(=O)[C@H](CCC(=O)O)NC(=O)[C@H](CO)NC(=O)[C@@H](NC(=O)[C@@H](N)CO)C(C)C)C(=O)N[C@@H](CCC(N)=O)C(=O)N[C@@H](CC(C)C)C(=O)N[C@@H](CCSC)C(=O)N[C@@H](Cc1cnc[nH]1)C(=O)N[C@@H](CC(N)=O)C(=O)N[C@@H](CC(C)C)C(=O)NCC(=O)N[C@@H](CCCCN)C(=O)N[C@@H](Cc1cnc[nH]1)C(=O)N[C@@H](CC(C)C)C(=O)N[C@@H](CC(N)=O)C(=O)N[C@@H](CO)C(=O)N[C@@H](CCSC)C(=O)N[C@@H](CCC(=O)O)C(=O)N[C@@H](CCCNC(=N)N)C(=O)N[C@H](C(=O)N[C@@H](CCC(=O)O)C(=O)N[C@@H](Cc1c[nH]c2ccccc12)C(=O)N[C@@H](CC(C)C)C(=O)N[C@@H](CCCNC(=N)N)C(=O)N[C@@H](CCCCN)C(=O)N[C@@H](CCCCN)C(=O)N[C@@H](CC(C)C)C(=O)N[C@@H](CCC(N)=O)C(=O)N[C@@H](CC(=O)O)C(=O)N[C@H](C(=O)N[C@@H](Cc1cnc[nH]1)C(=O)N[C@@H](CC(N)=O)C(=O)N[C@@H](Cc1ccccc1)C(=O)N[C@H](C(=O)N[C@@H](C)C(=O)N[C@@H](CC(C)C)C(=O)NCC(=O)O)C(C)C)C(C)C)C(C)C	3%	-2%	/	/	/	/
O=C1OCCC1Sc1nnc(-c2ccccc2Cl)n1Cc1ccccc1 (stereo not drawn)	-10%	4%	3%	-7%	10	-14%
Cc1cccc(C(=O)NCC(=O)N2CC=C(c3ccccc3)CC2)c1	/	/	-10%	?	15	?
CCn1c(SCC(=O)N/N=C/C=C\c2ccccc2[N+](=O)[O-])nnc1-c1ccccc1	-8%	28%	-1%	3%	1	-8%
COC(=O)c1ccc(COC(=O)C2CCN(S(=O)(=O)c3c(C)cc(C)cc3C)CC2)o1	/	/	/	-2%	22	-2%
COc1ccc(-c2c[n+]3c(n2-c2ccccc2)SCC3)cc1	-16%	21%	?	8.2µM*	-6	4.6µM*
C=Cc1ccc(Cn2nc(-c3ccc(C)cc3)ccc2=O)cc1	-5%	1%	-3%	?	-79*	?
CS(=O)(=O)Nc1ccc(-c2ccc3nccn3c2)cc1	/	/	/	?	10	-17%
Oc1ccc(N=Nc2ccc3c(c2)OCCO3)c2cccnc12	-22%	0%	?	1.3µM*	44	1.6µM*
O=C(Cc1cccc(NC(=O)C2CCN(C(=O)C3CCCC3)CC2)c1)Nc1cccc(C(=O)N2CCOCC2)c1	/	/	/	26%	-21	-2%
O=C1CCC2c3[nH]c4ccccc4c3CCN12 (stereo not drawn)	/	/	/	-11%	?	-30%
Cc1cc2oc(=O)cc(CN3CCN(c4ccc(Cl)c(Cl)c4)CC3)c2cc1Cl	/	/	/	-12%	-9	-1%
CCC(C)[C@@H](CN(N=O)[C@@H](Cc1ccccc1)CN(C)N=O)N(CCc1ccccc1)N=O (stereo partly drawn)	-10%	36%	-10%	16µM*	-2	21µM*
Cc1ccc(C(CC(=O)NCC2(c3ccccc3)CCCC2)c2ccccc2)c(O)c1 (stereo not drawn)	/	/	/	23µM*	/	16µM*
O=C(CSc1nc2ccccc2c(=O)[nH]1)Nc1ccc(N2CCOCC2)cc1	?	-37%	-4%	16µM*	7	-32%
SMILES	Gal4-VP16 FLuc	RORgamma inh	ELG1 repair inh	TDP1 cell CPT	IL1B secr inh	TDP1 cell noCPT
Cc1cc(Nc2ccc(Br)c(C)c2)n2nc(-c3ccco3)nc2n1	/	/	/	?	/	21µM*
CCC(C)C1/C=C\CCCC(=O)N1Cc1ccc(C)cc1 (stereo not drawn)	-5%	1%	/	/	/	/
CC1CC[C@@]2(C(=O)O)CCC3(C)C(=CCC4[C@]5(C)CC(O)C(O)[C@](C)(CO)C5C(O)C[C@@]43C)C2C1C (stereo partly drawn)	-14%	-14%	/	1%	/	0%
COc1ccc(CCNC(=O)c2cc(-c3ccncc3)nc3c(Cl)cccc23)cc1OC	-2%	13%	?	21µM*	-3	21µM*
COc1ccc2ncc3c(-c4ccc(C)c(C)c4)nn(CC(=O)Nc4ccccc4)c3c2c1	/	/	/	15µM*	/	18µM*
CCOc1ccc(/C=N/NC(=O)C(O)c2ccccc2)c(O)c1 (stereo not drawn)	2µM*	0.79µM*	?	4.1µM*	95	?
Cc1cc2nc(-c3nnnn3C3CCCCC3)c(=O)[nH]c2cc1C	/	/	/	-43%	0	?
COc1ccc(-c2nnc(NC(=O)c3ccc(S(=O)(=O)N(C)CC4CCCO4)cc3)o2)c(OC)c1 (stereo not drawn)	1µM*	0.71µM*	?	?	i	?
O=C(Nc1ccccc1)c1cc(C2CCCCN2S(=O)(=O)c2ccc(F)cc2F)on1 (stereo not drawn)	/	/	/	-19%	11	?
CCOc1ccc(N(C(=O)OC(C)(C)C)C(=O)c2ccc(O[Si](C)(C)C(C)(C)C)cc2)c(I)c1	-8%	-10%	/	/	/	/
COc1ccc2c(c1)C=C(CN1CCC(CO)(CCc3ccccc3)CC1)CO2	-2%	13%	?	?	-60*	?
Cc1ccc(S(=O)(=O)N2C[C@H]3C(=O)C[C@@H](c4ccccc4)N(S(=O)(=O)c4ccc(C)cc4)[C@H]3C[C@H]2c2ccccc2F)cc1	/	/	/	-7%	-20	-27%
O=C(Cc1ccc(S(=O)(=O)N2CCOCC2)s1)N1CCN(S(=O)(=O)c2ccc(Cl)cc2)CC1	/	/	-16%	23µM*	?	23µM*
Cc1ccc(/C=N/N=C/c2ccc(C)s2)s1	-24%	7.9µM*	?	?	-24	?
Cc1nn(C)c(C)c1/C=N/N=C1\CCC2C3CCc4cc(O)ccc4C3CCC12C (stereo not drawn)	-17%	12%	?	?	-8	12µM*
